From PMC6579518

Each substance was assayed against Large ribosomal subunit protein eL14A (UniProt P36105) (assay: cross-link between two proteins; cross-linking mass spectrometry).
Sequence of Large ribosomal subunit protein eL14A (P36105 whole entry): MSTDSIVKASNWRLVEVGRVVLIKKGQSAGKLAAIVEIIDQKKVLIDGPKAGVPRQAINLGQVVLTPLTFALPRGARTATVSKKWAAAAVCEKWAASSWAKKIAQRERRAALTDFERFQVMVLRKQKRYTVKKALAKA

Sequence of Large ribosomal subunit protein uL13A, P26784 (P26784 whole entry): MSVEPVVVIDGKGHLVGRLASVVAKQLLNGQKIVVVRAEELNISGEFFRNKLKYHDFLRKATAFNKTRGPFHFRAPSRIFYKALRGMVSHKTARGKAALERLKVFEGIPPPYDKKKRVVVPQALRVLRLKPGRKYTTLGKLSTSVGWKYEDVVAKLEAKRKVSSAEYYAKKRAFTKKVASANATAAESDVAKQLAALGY
Sequence of Large ribosomal subunit protein uL13B, P26785 (P26785 whole entry): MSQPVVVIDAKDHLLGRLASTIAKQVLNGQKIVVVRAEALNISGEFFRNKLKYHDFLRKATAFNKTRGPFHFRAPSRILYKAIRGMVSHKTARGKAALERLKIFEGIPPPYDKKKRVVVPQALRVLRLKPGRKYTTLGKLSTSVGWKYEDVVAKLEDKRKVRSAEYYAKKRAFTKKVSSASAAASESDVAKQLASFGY
Sequence of Large ribosomal subunit protein eL32, P38061 (P38061 whole entry): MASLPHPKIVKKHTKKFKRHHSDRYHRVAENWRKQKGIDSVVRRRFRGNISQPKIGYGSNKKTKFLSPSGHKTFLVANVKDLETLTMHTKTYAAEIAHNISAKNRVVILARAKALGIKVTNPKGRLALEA

Row | Substance | listed as a hit
1 | Large ribosomal subunit protein uL13A, P26784 | yes
2 | Large ribosomal subunit protein uL30A, P05737 | yes
3 | Large ribosomal subunit protein uL13B, P26785 | yes

Each substance was assayed against Ribosome biogenesis protein ALB1 (UniProt P47019) in the same assay as above.
Sequence of Ribosome biogenesis protein ALB1 (P47019 whole entry): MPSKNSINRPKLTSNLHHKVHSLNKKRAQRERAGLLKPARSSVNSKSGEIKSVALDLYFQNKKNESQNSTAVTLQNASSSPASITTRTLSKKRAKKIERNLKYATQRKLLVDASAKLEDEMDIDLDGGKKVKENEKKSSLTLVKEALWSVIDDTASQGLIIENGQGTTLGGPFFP

Row | Substance | listed as a hit
4 | Large ribosomal subunit protein eL6B, P05739 | yes
5 | Large ribosomal subunit protein eL32, P38061 | yes
6 | Large ribosomal subunit protein uL24A, P05743 | yes
